Several values for one entry are separate records, joined by “and”; a condition that tells them apart may be missing. Equal values may be shown once. This is part of a sample that, as a whole, favours compounds with a hit. Of some 83,000 tested, about 20% had one in any assay.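 In brief: 96-well plates, 48 h treatment, single concentration, percent growth endpoint.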 Values without a mark were called inactive. Activity calls are given as the source filed them. Rule for the calls: active = growth percent below 10; inactive = the rest.
These molecules were tested on K-562 leukemia (assay: NCI-60 one-dose screen, 48 h (100 = growth as untreated, 0 = no growth, -100 = all killed)). Conditions: 10 µM unless noted.

Row | Structure (SMILES) | growth
1 | CCNC(=O)Oc1ccc(/C(=C(/C)Cc2ccc(OC)cc2)c2ccc(OCCN(CC)CC)cc2)cc1 | -45.2% (active)
2 | Cc1ccc(-c2nc(C#N)c(S(=O)(=O)N(C)C)o2)cc1 | 12.3%
3 | COCCn1cc(-c2nc(-c3cn(CCOC)c4ncccc34)cs2)c2ccccc21 | 119%
4 | Nc1nc2ccccc2c2c(=O)c3ccc(Cl)cc3sc12 | 90.7%
5 | CC[C@]1(O)CC2CN(CCc3c([nH]c4ccccc34)C(C(=O)OC)(c3cc4c(cc3OC)N(C=O)[C@H]3[C@@](O)(C(=O)OC)[C@H](OC(C)=O)[C@]5(CC)[C@@H]6C[C@@H]6CN6CC[C@]43[C@@H]65)C2)C1 (stereo not given in full) | 27.5%
6 | CN1CCN(CCCN2c3ccccc3Sc3ccc(Cl)cc32)CC1 | 42.3% and 39.7%
7 | Nc1ncc(-c2ccc3ncnc(N4CCc5ccc(Cl)cc54)c3c2)cc1C(F)(F)F | 30.5%
8 | CC(C)(C)c1cc(NC(=O)Nc2ccc(-c3cn4c(n3)sc3cc(OCCN5CCOCC5)ccc34)cc2)no1 | 11.9% and 33.9%
9 | CC1(Cc2ccccc2)CC2=C(C(=O)O1)C(c1ccccc1)NC(=O)N2 (stereo not given) | 78.4%
10 | COc1cc(C=O)ccc1Oc1ccc([N+](=O)[O-])cc1[N+](=O)[O-] | 97.3%

Source: PubChem BioAssay (NCI)
